Potency and outcome data for 14 molecules are collected here from PubChem BioAssay (Tox21).

Structures are written as SMILES. Where “and” joins values, the source holds several entries; their conditions need not be identical. Identical values can stand only once. Inconclusive results are not listed. Some compounds were tested as several samples or in several runs, with calls that do not always agree. Calls of active or inactive are those of the source. Unless noted, calls follow the shape of the dose curve; as a rule, active = well fitted curve in the direction sought with a large enough effect in the repeat runs; inconclusive = weak or mixed curves; inactive = no such curve, though single readings can be large; an effect the other way counts as inactive or inconclusive.

The nature of assay [1]: qHTS assay to identify aromatase inhibitors - cell viability counter screen (AID 743084).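 Also: cells stimulated with testosterone during compound exposure; nearly all actives have a fitted effect of over 55% in size.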 Also: potency is read from the fitted curve at half-maximal effect.
In assay [2] the target is Aryl hydrocarbon receptor (Homo sapiens) (UniProt P35869). As to the kind of experiment: qHTS assay to identify small molecule that activate the aryl hydrocarbon receptor (AhR) signaling pathway (AID 743085). Also: nearly all actives have a fitted effect of over 15% in size. Also: potency is read from the fitted curve at half-maximal effect.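 As to activation: HG2L7.5c1 human HepG2 liver cells with stably integrated DRE-driven firefly reporter; series mostly up to about 70 µM.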 An outline of the steps:
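Luminescence (ONE-Glo) from a dioxin-responsive-element luciferase reporter in HG2L7.5c1 HepG2 cells after 24 hr compound exposure at 37C; viability measured by CellTiter-Fluor fluorescence beforehand.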

A short description of assay [3]: qHTS assay to identify small molecule that activate the aryl hydrocarbon receptor (AhR) signaling pathway - cell viability counter screen (AID 743086).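 Also: HepG2 liver cells carrying the AhR DRE luciferase reporter; series mostly up to about 70 µM; nearly all actives have a fitted effect of over 45% in size.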 An outline of the steps: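 HepG2-AhR-luc (HG2L7.5c1) cells, 4000/well, treated 24 h at 37 C with compound; viability measured as CellTiter-Fluor fluorescence after 30 min in the same wells as the luciferase read.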
In general terms: Quantitative high-throughput screening tests each substance at several concentrations.

Assay [4] has as its target Peroxisome proliferator-activated receptor gamma (Homo sapiens) (UniProt P37231). As to the kind of experiment: qHTS assay to identify small molecule agonists of the peroxisome proliferator-activated receptor gamma (PPARg) signaling pathway (AID 743094; active = well fitted activation curve with a large enough effect in the signal ratio in the repeat runs, not every such curve was filed as active; the % refers to the signal ratio; also: potency is read from the fitted curve at half-maximal effect). In outline: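 Reporter activation was scored by fluorescence of cleaved LiveBLAzer B/G substrate (1 h, room temperature) in PPARg-bla HEK293H cells previously treated 17 h at 37C with DMSO-dissolved compounds.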

For assay [5] the target is unchanged. The experiment in a line: qHTS assay to identify small molecule antagonists of the peroxisome proliferator-activated receptor gamma (PPARg) signaling pathway (AID 743191; calls by dose curve; also: nearly all actives have a fitted effect of over 30% in size; also: potency is read from the fitted curve at half-maximal effect). In outline:
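GeneBLAzer PPARg UAS-bla HEK293H cells, 5 h post-plating, exposed to compounds 17 h at 37C. LiveBLAzer B/G FRET substrate added for 1 h at room temperature; beta-lactamase reporter read by fluorescence intensity.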

Assay [6] can be described thus: qHTS assay to identify small molecule antagonists of the peroxisome proliferator-activated receptor gamma (PPARg) signaling pathway - cell viability counter screen (AID 743194). Also: nearly all actives have a fitted effect of over 55% in size. The conditions noted are these: Potency: co-treated with 50 nM rosiglitazone unless noted. In outline: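 Cytotoxicity counter screen in PPARg-bla HEK293H cells, same wells as reporter assay. Compounds plus 50 nM rosiglitazone (final) for 17 h at 37 C, then viability read by CellTiter-Glo luminescence.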

Assay [7] is described as follows: qHTS assay for small molecule agonists of the antioxidant response element (ARE) signaling pathway - cell viability counter screen (AID 743203; calls by dose curve; also: nearly all actives have a fitted effect of over 55% in size; also: potency is read from the fitted curve at half-maximal effect). In outline:
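Viability counter screen: stably transfected ARE-bla HepG2 line, 16 hrs compound exposure at 37C/5% CO2, ATP-based CellTiter-Glo luminescence measured in the reporter wells.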

A short description of assay [8]: qHTS assay for small molecule activators of the heat shock response signaling pathway - cell viability counter screen (AID 743209). Also: nearly all actives have a fitted effect of over 50% in size. Also: potency is read from the fitted curve at half-maximal effect. An outline of the steps:
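Viability of HSE-bla HeLa cells is measured with CellTiter-Glo in the wells already used for the reporter read. Compound exposure lasts 5 h at 37 C, and luminescence is read after 30 min at room temperature.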

Assay [9] in a line: qHTS assay for small molecule activators of the heat shock response signaling pathway (AID 743210; active = well fitted activation curve with a large enough effect in the signal ratio in the repeat runs, with a control signal flat, not every such curve was filed as active; the % refers to the signal ratio;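 also: HeLa cells with beta-lactamase reporter driven by heat shock elements; series mostly up to about 63 µM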). In outline:
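Beta-lactamase reporter read-out: FRET substrate fluorescence after 2.5 h at RT, following 5 h compound treatment at 37 C of HeLa cells carrying HSE-driven bla reporter; quantitative HTS format.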

Assay [10] in a line: qHTS assay to identify small molecule agonists of the peroxisome proliferator-activated receptor delta (PPARd) signaling pathway - cell viability counter screen (AID 743211). Also: nearly all actives have a fitted effect of over 55% in size. Also: potency is read from the fitted curve at half-maximal effect. In outline: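 Viability was measured as CellTiter-Glo luminescence (30 min, room temperature) in the same wells as the beta-lactamase readout. GeneBLAzer PPARd UAS-bla HEK293H cells received compound after 5 h plating and were incubated 17 h at 37 C.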

In assay [11] the target is Peroxisome proliferator-activated receptor delta (Homo sapiens) (UniProt Q03181). As to the kind of experiment: qHTS assay to identify small molecule agonists of the peroxisome proliferator-activated receptor delta (PPARd) signaling pathway (AID 743212; calls by dose curve). An outline of the steps:
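Read-out: beta-lactamase FRET fluorescence after 2 h room-temperature incubation with LiveBLAzer B/G substrate. Cells were HEK293H carrying a UAS-bla reporter for PPARd, treated at 37 C with DMSO-dissolved compounds.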

A short description of assay [12]: qHTS assay to identify small molecule antagonists of the peroxisome proliferator-activated receptor delta (PPARd) signaling pathway - cell viability counter screen (AID 743213). Also: nearly all actives have a fitted effect of over 50% in size. Also: potency is read from the fitted curve at half-maximal effect. An outline of the steps:
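In this counter screen, HEK293H cells carrying a UAS-beta-lactamase reporter are co-treated with test compounds and 300 nM L165041 (final) for 17 h at 37 C; cell viability is quantified by CellTiter-Glo luminescence.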

Assay [13] deals with Peroxisome proliferator-activated receptor delta (Homo sapiens) (UniProt Q03181). The experiment in a line: qHTS assay to identify small molecule antagonists of the peroxisome proliferator-activated receptor delta (PPARd) signaling pathway (AID 743215; active = well fitted inhibition curve with a large enough effect in the signal ratio in the repeat runs, not every such curve was filed as active; the % refers to the signal ratio;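 also: cells stimulated with agonist L165041 at 300 nM final during compound exposure; series mostly up to about 62 µM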). An outline of the steps: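 Plated HEK293H PPARd-bla cells rested 5 h at 37 C and 5% CO2. Compound, then agonist L165041 at 300 nM final, was added; 17 h at 37 C followed. Substrate loading, 2 h room temperature, fluorescence measured.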

Assay [14] is described as follows: qHTS assay to identify small molecule agonists of the farnesoid-X-receptor (FXR) signaling pathway - cell viability counter screen (AID 743218). Also: nearly all actives have a fitted effect of over 45% in size. An outline of the steps:
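Viability of FXR-bla HEK 293T cells is measured by ATP-based CellTiter-Glo luminescence following 16 h compound treatment at 37 C and a prior 2 h room-temperature beta-lactamase substrate step.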

A short description of assay [15]: qHTS assay to identify small molecule antagonists of the farnesoid-X-receptor (FXR) signaling pathway - cell viability counter screen (AID 743221; active = well fitted cell-killing curve with a large enough effect in the repeat runs, not every such curve was filed as active; also: nearly all actives have a fitted effect of over 50% in size; also: potency is read from the fitted curve at half-maximal effect). In outline: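 Cytotoxicity counter screen run in the FXR-bla reporter wells: HEK 293T cells exposed to compound with 50 uM (final) chenodeoxycholic acid for 16 h, 37 C, then viability measured by CellTiter-Glo luminescence after 30 min, room temperature.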

Assay [16] concerns the target Vitamin D3 receptor (Homo sapiens) (UniProt P11473). The experiment in a line: qHTS assay to identify small molecule agonists of the vitamin D receptor (VDR) signaling pathway (AID 743222; calls by dose curve). An outline of the steps:
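Fluorescence from cleaved LiveBLAzer B/G FRET substrate served as readout. VDR-bla cells had been treated 16 h at 37C with test compounds in DMSO, following a 4 h settling period, and substrate was loaded for 2 h at RT.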

Assay [17] can be described thus: qHTS assay for small molecule agonists of the antioxidant response element (ARE) signaling pathway (AID 743202; active = well fitted activation curve with a large enough effect in the signal ratio in the repeat runs, not every such curve was filed as active; the % refers to the signal ratio; also: potency is read from the fitted curve at half-maximal effect). In outline: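 HepG2 ARE-bla reporter line, 2,000 cells/well; 5 h preincubation 37 C/5% CO2; compound (DMSO) 16 h 37 C; B/G FRET substrate 2 h RT; fluorescence intensity.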
Assay [18] deals with Vitamin D3 receptor (Homo sapiens) (UniProt P11473). As to the kind of experiment: qHTS assay to identify small molecule antagonists of the vitamin D receptor (VDR) signaling pathway (AID 743223; active = well fitted inhibition curve with a large enough effect in the signal ratio in the repeat runs, not every such curve was filed as active; the % refers to the signal ratio). An outline of the steps:
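Antagonist mode: compound added to VDR-bla cells alongside agonist 1alpha,25-dihydroxyvitamin D3 (3 nM final), incubation 16 h at 37C. Read-out is LiveBLAzer FRET fluorescence, 2 h at room temperature.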

Sequence of Peroxisome proliferator-activated receptor delta (Homo sapiens) (Q03181 whole entry, looked up): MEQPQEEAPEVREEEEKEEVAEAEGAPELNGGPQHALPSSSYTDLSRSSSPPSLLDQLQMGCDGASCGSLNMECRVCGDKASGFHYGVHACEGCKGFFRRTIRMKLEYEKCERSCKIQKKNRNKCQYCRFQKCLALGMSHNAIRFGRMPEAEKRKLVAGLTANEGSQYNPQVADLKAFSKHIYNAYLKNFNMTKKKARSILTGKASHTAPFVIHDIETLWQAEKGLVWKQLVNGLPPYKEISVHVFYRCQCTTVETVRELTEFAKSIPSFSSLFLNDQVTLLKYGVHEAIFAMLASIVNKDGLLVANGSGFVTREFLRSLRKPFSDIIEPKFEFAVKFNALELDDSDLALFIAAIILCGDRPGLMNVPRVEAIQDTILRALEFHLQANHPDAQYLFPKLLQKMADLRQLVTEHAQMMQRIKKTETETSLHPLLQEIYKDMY
Sequence of Aryl hydrocarbon receptor (Homo sapiens) (P35869 whole entry, looked up): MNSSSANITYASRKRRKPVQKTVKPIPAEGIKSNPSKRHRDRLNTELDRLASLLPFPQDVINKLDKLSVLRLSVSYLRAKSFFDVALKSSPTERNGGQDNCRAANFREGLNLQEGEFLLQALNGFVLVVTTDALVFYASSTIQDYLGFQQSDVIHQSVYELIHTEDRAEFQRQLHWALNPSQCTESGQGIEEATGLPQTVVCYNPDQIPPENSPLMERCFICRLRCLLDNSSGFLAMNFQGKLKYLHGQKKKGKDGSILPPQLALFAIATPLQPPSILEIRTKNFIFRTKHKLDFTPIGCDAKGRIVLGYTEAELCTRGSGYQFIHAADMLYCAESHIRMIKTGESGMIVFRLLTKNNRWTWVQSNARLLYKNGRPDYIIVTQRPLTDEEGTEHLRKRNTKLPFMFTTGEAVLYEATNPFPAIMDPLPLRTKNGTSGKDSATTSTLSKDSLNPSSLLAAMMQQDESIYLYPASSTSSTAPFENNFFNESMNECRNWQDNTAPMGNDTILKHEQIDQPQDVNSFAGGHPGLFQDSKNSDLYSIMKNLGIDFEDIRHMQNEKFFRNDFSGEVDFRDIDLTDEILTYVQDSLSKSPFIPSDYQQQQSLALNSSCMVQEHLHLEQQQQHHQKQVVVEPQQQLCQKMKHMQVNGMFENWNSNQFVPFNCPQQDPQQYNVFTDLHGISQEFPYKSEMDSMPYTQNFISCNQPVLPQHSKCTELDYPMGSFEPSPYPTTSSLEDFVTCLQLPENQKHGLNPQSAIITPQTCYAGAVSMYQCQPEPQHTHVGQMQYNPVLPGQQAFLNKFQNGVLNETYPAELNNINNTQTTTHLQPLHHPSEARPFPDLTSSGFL
Sequence of Vitamin D3 receptor (Homo sapiens) (P11473 whole entry, looked up): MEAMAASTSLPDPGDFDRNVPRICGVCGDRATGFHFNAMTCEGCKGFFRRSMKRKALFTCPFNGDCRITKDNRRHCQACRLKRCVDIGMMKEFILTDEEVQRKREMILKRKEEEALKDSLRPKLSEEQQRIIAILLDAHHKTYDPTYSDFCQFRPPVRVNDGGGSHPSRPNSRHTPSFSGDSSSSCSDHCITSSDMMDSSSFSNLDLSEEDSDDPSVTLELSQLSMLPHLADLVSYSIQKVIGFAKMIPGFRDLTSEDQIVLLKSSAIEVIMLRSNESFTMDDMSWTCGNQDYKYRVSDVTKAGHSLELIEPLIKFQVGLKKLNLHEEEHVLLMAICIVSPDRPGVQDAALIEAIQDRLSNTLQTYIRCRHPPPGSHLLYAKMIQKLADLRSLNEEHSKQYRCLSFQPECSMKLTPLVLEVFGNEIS
Sequence of Peroxisome proliferator-activated receptor gamma (Homo sapiens) (P37231 whole entry, looked up): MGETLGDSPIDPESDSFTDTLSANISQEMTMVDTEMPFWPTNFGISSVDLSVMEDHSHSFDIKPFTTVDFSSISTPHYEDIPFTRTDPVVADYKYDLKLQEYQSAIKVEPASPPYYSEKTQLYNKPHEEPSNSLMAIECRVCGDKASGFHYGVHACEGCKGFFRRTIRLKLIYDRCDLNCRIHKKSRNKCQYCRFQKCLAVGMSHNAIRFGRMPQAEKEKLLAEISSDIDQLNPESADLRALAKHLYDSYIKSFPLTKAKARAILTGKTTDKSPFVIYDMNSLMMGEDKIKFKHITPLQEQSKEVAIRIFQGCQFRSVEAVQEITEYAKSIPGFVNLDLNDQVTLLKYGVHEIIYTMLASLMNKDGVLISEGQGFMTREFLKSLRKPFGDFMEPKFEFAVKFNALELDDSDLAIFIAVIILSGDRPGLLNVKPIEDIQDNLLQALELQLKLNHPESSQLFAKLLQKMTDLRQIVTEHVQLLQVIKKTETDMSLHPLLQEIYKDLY

For `CC(C)(C)c1ccccc1O`, the Potency result in assay [1], in assay [2], in [3], in assay [4], in [5] and in assay [6] was “inactive” each time. In addition, the Potency entry in assay [7], in assay [8], in assay [9], in assay [10], in assay [11] and in assay [12] was “inactive” in each case. Further, the Potency entry in assay [13], in assay [14] and in [15] was “inactive” each time. Moreover, in assay [16], the molecule was classed as inactive.

Consider `Cc1cccc(N)c1N`, for which the Potency entry in [1], in assay [3], in assay [4], in assay [5], in assay [6] and in assay [7] was “inactive” throughout. In addition, the Potency entry in assay [8], in assay [9], in assay [10], in assay [14] and in assay [15] was “inactive” each time. In addition, the Potency in [2] was 11.8 µM (active) and 43.3 µM (active); in [17], 9.36 µM (active) and 17.2 µM (active). For the same molecule, in [16], the call was inactive.

With `O=C1C=CC(=O)C=C1`, the Potency result in assay [1], in [2], in [3], in [4], in assay [7] and in [8] was “inactive” each time. Besides, the Potency entry in assay [9], in assay [10], in assay [12] and in assay [15] was “inactive” throughout.

With `CC(C)Oc1cc(-n2nc(C(C)(C)C)oc2=O)c(Cl)cc1Cl`, the Potency is 27.3 µM (active) in assay [1]; “inactive and 34.4 µM (active)” in assay [7]; 15.5 µM (active) in assay [10]; “inactive and 27.5 µM (active)” in assay [12]; “inactive and 49 µM (active)” in [15]. Also, the Potency result in assay [2], in assay [3], in [4], in assay [6], in assay [8] and in assay [13] was “inactive” throughout. In addition, the molecule was called inactive in assay [16] and in assay [18].

`CCCCOCCOP(=O)(OCCOCCCC)OCCOCCCC`: the Potency result in assay [1], in assay [3], in assay [4], in assay [5], in [6] and in assay [7] was “inactive” throughout. Also, the Potency entry in [8], in assay [9], in assay [11], in assay [12], in assay [13] and in [14] was “inactive” each time. Moreover, in assay [15], the Potency entry was “inactive”. Moreover, the molecule was called inactive in [16] and in assay [18].

In the case of `O=c1oc2ccccc2c(O)c1C(CC(O)c1ccc(-c2ccc(Br)cc2)cc1)c1ccccc1` (configuration not stated), the Potency result in assay [1], in assay [2], in [3], in [7], in assay [10] and in assay [12] was “inactive” throughout. Also, the Potency entry in assay [15] was “inactive”. The Potency in assay [4] was 601 nM (active) and 1.04 µM (active); in assay [8], 41.3 µM (active).

For `S=C1NCCN1`, the Potency result in assay [1], in assay [2], in [3], in assay [17], in [7] and in [8] was “inactive” in each case. Moreover, the Potency entry in assay [9], in [10], in assay [12], in assay [14] and in assay [15] was “inactive” each time. Besides, the molecule was classed as inactive in assay [16] and in assay [18].

Take `CCCCCCCCC(=O)NCc1ccc(O)c(OC)c1`: the Potency entry in assay [1], in [3], in assay [4], in assay [5], in assay [6] and in assay [17] was “inactive” in each case. For the same molecule, the Potency result in assay [7], in assay [8], in assay [9], in [10], in assay [11] and in [12] was “inactive” each time. For the same molecule, the Potency result in assay [13] and in [15] was “inactive” in each case. Moreover, the molecule was called inactive in assay [16] and in assay [18].

For `CCc1cccc(CC)c1N(COC)C(=O)CCl`, the Potency entry in assay [2], in assay [3], in assay [7], in [8], in assay [10] and in [11] was “inactive” each time. Moreover, the Potency entry in assay [12], in assay [14] and in [15] was “inactive” each time. Moreover, the Potency in assay [17] was 4.19 µM (active) and 4.86 µM (active). In addition, the call in [16] and in assay [18] was inactive.

On to `N[C@@H](Cc1ccc(N(CCCl)CCCl)cc1)C(=O)O`, for which the Potency result in [2], in assay [3], in assay [4], in assay [5], in assay [6] and in assay [17] was “inactive” throughout. Further, the Potency result in assay [7], in [8], in [9], in [10], in [11] and in [12] was “inactive” in each case. Moreover, the Potency entry in [13], in assay [14] and in [15] was “inactive” in each case.

With `c1cc(OCC2CO2)ccc1Cc1ccc(OCC2CO2)cc1` (configuration not stated), the Potency result in [3], in [7], in assay [8], in assay [10], in assay [12] and in assay [14] was “inactive” in each case. For the same molecule, the Potency result in [15] is “inactive”. In addition, in assay [17], the Potency is 61.4 µM (active) and 61.1 µM (active).

With `CC(C)=CC1C(C(=O)OCc2coc(Cc3ccccc3)c2)C1(C)C` (configuration not stated), the Potency entry in [1], in assay [2], in assay [3], in assay [6], in assay [7] and in assay [8] was “inactive” throughout. Moreover, the Potency entry in assay [10], in assay [11], in assay [12], in [13], in [14] and in assay [15] was “inactive” throughout. For the same molecule, in assay [17], the Potency is 54.5 µM (active) and 30.6 µM (active). The outcome in assay [16] and in [18] was inactive.

In the case of `CC(C)N(C(=O)SCC(Cl)=C(Cl)Cl)C(C)C`, the Potency result in assay [3], in assay [6], in [17], in assay [7], in [8] and in assay [9] was “inactive” throughout. Also, the Potency result in assay [10], in [11], in assay [12], in assay [13], in [14] and in [15] was “inactive” each time. The call in assay [16] and in assay [18] was inactive.

For the molecule `N#Cc1cc(Br)c(O)c(Br)c1`, the Potency result in [1], in [3], in [4], in assay [6], in assay [7] and in assay [8] was “inactive” in each case. Besides, the Potency entry in assay [9], in [10], in assay [11], in [13] and in assay [15] was “inactive” in each case. For the same molecule, in assay [5], the Potency was 54.9 µM (active) and 21.1 µM (active).
